Compound activity (PubChem BioAssay)
Sampled rows, rich in hits. Any-hit rate of the full collection: about 6.6%.
FBA Mtb inh = Mtb fructose-bisphosphate aldolase inhibition. actives 2.3% (n = 360,000). inhibition, % at 1 µM. purified M. tuberculosis FBA, fluorescence read-out. P9WQA3
Anthrax LF prot = blocks Bacillus anthracis lethal factor protease; P15917; multiplex microsphere protease cleavage assay, LF; inhibition, % at 10 µM; actives 0.12% (n = 360,000); AID 588501; in the data active = inhibition above about 30%
Target sequence (P15917 whole entry, looked up): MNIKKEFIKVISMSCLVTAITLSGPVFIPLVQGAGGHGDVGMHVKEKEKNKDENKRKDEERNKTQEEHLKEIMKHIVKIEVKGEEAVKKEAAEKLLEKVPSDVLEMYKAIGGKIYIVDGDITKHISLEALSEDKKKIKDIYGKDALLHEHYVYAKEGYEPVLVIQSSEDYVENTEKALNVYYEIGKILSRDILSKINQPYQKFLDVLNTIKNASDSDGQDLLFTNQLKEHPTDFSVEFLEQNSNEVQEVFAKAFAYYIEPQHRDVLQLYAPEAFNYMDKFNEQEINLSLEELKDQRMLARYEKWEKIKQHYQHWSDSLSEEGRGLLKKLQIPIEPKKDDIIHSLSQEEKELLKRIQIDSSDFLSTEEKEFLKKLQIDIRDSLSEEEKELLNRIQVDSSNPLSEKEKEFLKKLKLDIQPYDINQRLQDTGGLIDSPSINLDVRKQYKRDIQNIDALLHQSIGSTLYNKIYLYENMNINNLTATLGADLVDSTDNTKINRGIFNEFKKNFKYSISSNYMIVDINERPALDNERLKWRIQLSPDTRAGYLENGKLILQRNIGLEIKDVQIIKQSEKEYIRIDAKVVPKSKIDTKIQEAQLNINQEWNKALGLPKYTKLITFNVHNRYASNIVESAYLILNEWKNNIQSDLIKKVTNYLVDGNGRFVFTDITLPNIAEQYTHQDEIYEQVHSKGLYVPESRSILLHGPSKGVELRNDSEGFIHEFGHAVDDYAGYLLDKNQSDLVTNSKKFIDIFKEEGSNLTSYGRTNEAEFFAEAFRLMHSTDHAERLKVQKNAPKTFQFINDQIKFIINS
GDH-TPI counter-1 = inhibits GDH-TPI coupling enzymes, artifact for Mtb FBA screen; actives 1.2% (n = 360,000); inhibition, % at 4.8 µM; GDH-TPI coupled enzyme counterscreen, NADH absorbance; in the data active = inhibition above about 30%
BoNT-A LC inh2 = BoNT A light chain protease inhibition; multiplex microsphere protease substrate cleavage, flow cytometry; inhibition, % at 10 µM; actives 0.17% (n = 360,000); in the data active = inhibition above about 30%
BoNT F protease = blocks Botulinum neurotoxin F light chain protease | Multiplex microsphere protease cleavage assay, flow cytometry | inhibition, % at 10 µM | actives 0.22% (n = 360,000) | AID 588497; in the data active = inhibition above about 35%, passing the limit was not always enough
Bead autofluor = flagged as autofluorescent in microsphere protease counterscreen; fluorescence intensity (no concentration beside the values); actives 3.1% (n = 360,000); compound autofluorescence counterscreen, microsphere flow cytometry; hits give high values; in the data active = fluorescence intensity above about 16000
Mtb FBA inh conf = confirmation of M. tuberculosis fructose-bisphosphate aldolase inhibitors; shares compounds with FBA Mtb inh; purified M. tuberculosis FBA, fluorescence read-out; inhibition, % at 1 µM; actives 78% (n = 5,600)
GDH-TPI counter-2 = inhibits GDH-TPI coupling enzymes, flagging Mtb FBA hits; shares compounds with FBA Mtb inh; GDH-TPI coupled enzyme counterscreen, fluorescence; inhibition, % at 1 µM; actives 81% (n = 5,600); AID 652141; in the data active = inhibition above about 10%
GDH-TPI DR = inhibits GDH-TPI coupling enzymes in dose response; AID 652145; IC50, µM; GDH-TPI coupled enzyme assay, fluorescence, artifact counterscreen; actives 79% (n = 170); shares compounds with FBA Mtb inh; call rule not given here
Of the large screens only hits and unclear results are named; the others gave an inactive call (follow-up assays come after a bar, where shown). Rule as the data show it, unless noted: active = inhibition above about 27%; inactive = the rest.

COc1ccc([N+](=O)[O-])cc1NS(=O)(=O)c1cccc(C(=O)O)c1	none
CCOCCNC(=O)c1ccc2c3c(cccc13)CC2	FBA Mtb inh 81 | Mtb FBA inh conf 47 | GDH-TPI counter-2 36
O=C(/C=C/c1ccc(Cl)cc1)NC(=S)Nc1ccc(NC(=O)c2ccco2)cc1	none
CCOC(=O)c1cn2nc(Oc3ccc(C(=O)OC)cc3)ccc2n1	FBA Mtb inh 100, BoNT F protease inconclusive, Bead autofluor inconclusive | Mtb FBA inh conf active | GDH-TPI counter-2 active
CCCCNC(=O)C1CC(=O)N(CCc2ccc(C)cc2)C1 (centres undefined)	none
O=C(CSc1nc(C2CC2)nc2ccccc12)N1CCc2ccccc21	none
Fc1ccccc1-c1nc(NCC2CC2)nc2ccsc12	FBA Mtb inh 41.9 | Mtb FBA inh conf 99.6 | GDH-TPI counter-2 83.5
CCc1ccc2[nH]c3nc(C)cc(C)c3c(=O)c2c1	FBA Mtb inh 75 | Mtb FBA inh conf 75 | GDH-TPI counter-2 59
O=C(CCCc1c[nH]c2ccccc12)Nc1ncccc1O	none
CCOc1cc(CNCc2cccnc2)cc(Br)c1OCC(N)=O	none
CC(=O)N1CCN(Cc2cc(=O)oc3ccc4ccccc4c23)CC1	none (no result: GDH-TPI counter-1)
O=C(c1ccc(F)cc1)n1ccc(-c2cnc(-c3ccccc3)s2)n1	FBA Mtb inh 46.6 | Mtb FBA inh conf 81.3 | GDH-TPI counter-2 59.3
CCC(=O)C1CCCN(C(=O)CCc2nnc(-c3ccc(C(C)=O)s3)o2)C1 (centres undefined)	none
COc1cccc(CNc2ncc(Br)cc2Br)c1O	none
O=C(O)c1cc(S(=O)(=O)Nc2ccccc2C(=O)O)ccc1O	FBA Mtb inh 28.7 | Mtb FBA inh conf inactive | GDH-TPI counter-2 inactive | GDH-TPI DR inactive
C[C@H]1CN([C@@H](C)CO)S(=O)(=O)c2ccc(Br)cc2O[C@@H]1CN(C)Cc1cccc(F)c1	none
COc1ccc(-n2nc3ccc(N)cc3n2)cc1Cl	FBA Mtb inh 63.7 (no result: Anthrax LF prot, BoNT-A LC inh2, BoNT F protease, Bead autofluor) | Mtb FBA inh conf 50.1 | GDH-TPI counter-2 44.0
COc1cccc2c(=O)c3c(oc12)CCCC3	FBA Mtb inh 45.0 | Mtb FBA inh conf 131.3 | GDH-TPI counter-2 93.5
CC(=O)CSc1nc(-c2ccccc2)c(-c2ccccc2)o1	FBA Mtb inh 50 | Mtb FBA inh conf 61 | GDH-TPI counter-2 44
COC(=O)c1ccccc1NC(=O)c1cnc2sccn2c1=O	none
CCCCOc1ccc(C(=O)NC)cc1	none
Cc1cc(=O)oc2cc(NC(=O)Cc3ccccc3[N+](=O)[O-])ccc12	FBA Mtb inh 63, BoNT F protease inconclusive | Mtb FBA inh conf 30 | GDH-TPI counter-2 19
Cc1ccn2cc(-c3cnoc3C)nc2c1	FBA Mtb inh 31, BoNT F protease inconclusive | Mtb FBA inh conf inactive | GDH-TPI counter-2 inactive
COC(=O)c1cnc(Nc2nc(CN)cs2)nc1C(F)(F)F	none
Cc1nnc(SCC(=O)NC(C)(C)C)n1NCc1ccc(N(C)C)cc1	FBA Mtb inh 44, BoNT F protease inconclusive | Mtb FBA inh conf 60 | GDH-TPI counter-2 54
CCOc1ccc(C(=O)NCC(=O)N2CCC3(CC2)NCCc2[nH]cnc23)cc1	none
Cc1c(C)c2ccc(OCC(=O)NCc3ccccn3)cc2oc1=O	FBA Mtb inh 81.1 | Mtb FBA inh conf active | GDH-TPI counter-2 active
NC(=O)c1oc2ccc(Cl)cc2c1N	FBA Mtb inh 86.6 | Mtb FBA inh conf 100.0 | GDH-TPI counter-2 68.8
COc1ccc(C(=O)N2CCC(c3ccccc3)CC2)c(OC)c1OC	none
COCCCNC(=O)c1c(NC(=O)c2ccco2)n(Cc2ccccc2)c2nc3ccccc3nc12	FBA Mtb inh 45 | Mtb FBA inh conf 47 | GDH-TPI counter-2 37
CN1CCN(CCCNC(=O)c2cc3c(-c4ccc(Cl)cc4)nn(C)c3s2)CC1	FBA Mtb inh 28 | Mtb FBA inh conf 62 | GDH-TPI counter-2 57
Cc1ccccc1NC(=O)C(C)O/N=C/c1cccc([N+](=O)[O-])c1 (centres undefined)	none
COc1ccc(CCNC(=O)Cn2nnc(-c3ccc(N4CCOCC4)cc3)n2)cc1OC	none
CN(Cc1cnccn1)C(=O)CC1C(=O)NCCN1Cc1cccc(Oc2ccccc2)c1 (centres undefined)	FBA Mtb inh 28 | Mtb FBA inh conf 85 | GDH-TPI counter-2 77
Cn1c(-c2ccccc2O)cc2ccccc21	FBA Mtb inh 31.7 | Mtb FBA inh conf 139.8 | GDH-TPI counter-2 118.6
O=C(NCc1ccc(-c2nc3ccccc3s2)cc1)c1ccc(Br)o1	none
COc1ccc(CC(=O)Nc2cccc(-c3cn4ccccc4n3)c2)cc1	FBA Mtb inh 31 | Mtb FBA inh conf 123 | GDH-TPI counter-2 86
CCCC1C2CN(C(C)C)CC=C2C(C#N)=C(N)C1(C#N)C#N (centres undefined)	FBA Mtb inh 45.8 | Mtb FBA inh conf inactive | GDH-TPI counter-2 28.6
Cc1ccc(/C=N/N2CCN(C3c4ccccc4-c4ccccc43)CC2)o1	none
O=C(Nc1nnc(-c2ccc(Cl)cc2)o1)c1cccc(N2C(=O)CCC2=O)c1	none
COC(=O)c1ccc(C(=O)OC)c(NS(=O)(=O)c2ccc(NC(C)=O)cc2)c1	FBA Mtb inh 34 | Mtb FBA inh conf 71 | GDH-TPI counter-2 62
COc1ccc(-c2[nH]nc3oc(=O)cc(C)c23)cc1	FBA Mtb inh 43 | Mtb FBA inh conf inactive | GDH-TPI counter-2 inactive | GDH-TPI DR 3.4
CCOC(=O)CCn1c2nc(C)cc(C)c2c(=O)n1-c1ccccc1	FBA Mtb inh 28 | Mtb FBA inh conf 49 | GDH-TPI counter-2 41
COc1ccc2oc(C(=O)OCC(=O)NC(C)(C#N)C3CC3)c(C)c2c1 (centres undefined)	FBA Mtb inh 30.8, Anthrax LF prot inconclusive, BoNT-A LC inh2 inconclusive, BoNT F protease inconclusive, Bead autofluor inconclusive | Mtb FBA inh conf inactive | GDH-TPI counter-2 24.5
C=CCNC(=O)c1cc(-c2ccncc2)nc2c(C)cc(C)cc12	FBA Mtb inh 60 | Mtb FBA inh conf 152 | GDH-TPI counter-2 130
CCOC(=O)c1[nH]c(C)c(C(=O)N2CCN(c3ccccc3)CC2)c1C	none
C#CCSc1nc(-c2cccs2)ccc1C#N	FBA Mtb inh 36 | Mtb FBA inh conf 51 | GDH-TPI counter-2 46
O=C(NCCCCO)c1ccc2c3c(cccc13)CC2	FBA Mtb inh 64 | Mtb FBA inh conf inactive | GDH-TPI counter-2 inactive
CC(C)(C)c1ccc(C(=O)NCCc2ccccc2)cc1	FBA Mtb inh 27.1 | Mtb FBA inh conf 111.1 | GDH-TPI counter-2 93.4
S=C(NN=Cc1ccccn1)N(Cc1ccccn1)Cc1ccccn1	none
